# According to PubChem BioAssay:
# Active and inactive are the calls of the source. Unless noted, the rule behind the calls is not given here.
# Legend:
# [1] = test system: XIP peptide (Xip251-270) binding; experiment: small-molecule binders of XIP peptide, primary screen, biochemical, small-molecule microarray, fluorescence 635/667 nm, 0.1 µg/mL protein (AID 1182); settings: fluorescent protein binding, 635 nm, higher = more signal, called active from +8 up or from −8 down
# XIP peptide (Xip251-270) = experiment: small-molecule binders of XIP peptide, primary screen, biochemical, small-molecule microarray, fluorescence 635/667 nm, 0.5 µg/mL protein (AID 1183); settings: small-molecule microarray binding, fluorescence 635 nm; higher = more signal
# [2] = Plasmodium falciparum growth inhibition, primary screen, strain 3D7, DAPI fluorescence, 100 nL (AID 1184);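 note: parasites grown inside human red blood cells in medium with human serum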; settings: P. falciparum 3D7 growth, 3 d, higher = more signal
# [3] = biological target: Homeobox protein Hox-A13 (Mus musculus) (UniProt Q62424); experiment: inhibitors of HoxA13-DNA binding, primary screen, biochemical, fluorescence polarization, labeled oligonucleotide (AID 1185); settings: 15 min, higher = more signal, called active from +8 up or from −8 down
# Homeobox protein Hox-A13 (Mus musculus), sequence (Q62424 whole entry, looked up): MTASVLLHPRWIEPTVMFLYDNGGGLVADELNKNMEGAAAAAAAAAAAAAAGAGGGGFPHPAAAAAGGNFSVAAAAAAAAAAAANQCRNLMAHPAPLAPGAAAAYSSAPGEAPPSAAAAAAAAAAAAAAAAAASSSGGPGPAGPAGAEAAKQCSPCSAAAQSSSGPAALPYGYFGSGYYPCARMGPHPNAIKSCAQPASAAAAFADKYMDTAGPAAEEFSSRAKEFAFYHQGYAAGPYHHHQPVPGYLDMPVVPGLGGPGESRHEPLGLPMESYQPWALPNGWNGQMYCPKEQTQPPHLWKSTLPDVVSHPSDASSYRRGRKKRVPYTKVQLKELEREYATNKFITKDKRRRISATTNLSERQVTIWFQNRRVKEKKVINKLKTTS
# [4] = inhibitors of hydroxyurea-induced Chk1 phosphorylation, primary screen, imaging, HeLa, phospho-Chk1 antibody, percent positive cells (AID 1186); settings: hydroxyurea-induced phospho-Chk1 immunofluorescence imaging, higher = more signal
# [5] = inhibitors of hydroxyurea-induced Chk1 phosphorylation, primary screen, imaging, HeLa, phospho-Chk1 nuclear intensity (AID 1187); settings: hydroxyurea-induced phospho-Chk1 immunofluorescence imaging, higher = more signal
Structure (SMILES),composite z-score [1],composite z-score (XIP peptide (Xip251-270)),z-score [2],z-score [3],z-score [4],z-score [5]
C=C(/C(=C/C[C@H](OC(C)=O)c1ccccc1OCCO)c1cnc2ccccc2c1)C(C)C,0.609 (inactive),-0.167,-2.76,-5.41 (inactive),0.284 (inactive),-0.141 (inactive)
COCCOC(=O)N1C(=O)[C@@]2(c3cc(C#CCCO)ccc31)[C@H](C(N)=O)[C@H]1C(=O)O[C@H](c3ccccc3)[C@H](c3ccccc3)N1[C@@H]2c1ccc(O)cc1,-0.13 (inactive),-0.452,2.08,-4.08 (inactive),0.0513 (inactive),-0.0312 (inactive)
Cc1ccc(N2C(=O)c3ccccc3[C@@H](C(=O)NC3CC3)[C@@H]2c2ccc(CO)cc2)nc1,-1.49 (inactive),-0.0549,-0.651,-1.95 (inactive),-0.0109 (inactive),-0.28 (inactive)
C=CCOC(=O)[C@H]1[C@@H]2C(=O)O[C@@H](c3ccccc3)[C@@H](c3ccccc3)N2[C@@H](c2ccc(OCCOC(=O)[C@@H]3C[C@@H]4C(=O)N[C@@H](CC(C)C)C(=O)N4[C@@H]3c3ccc(O)cc3)cc2)[C@]12C(=O)Nc1ccccc12,1.25 (inactive),0.802,-1.66,-0.596 (inactive),0.659 (inactive),0.991 (inactive)
C[N+](C)(C)CCCCCCNC(=O)[C@@H]1C[C@@H]2C(=O)N[C@@H](Cc3ccccc3)C(=O)N2[C@@H]1c1cccc(OCCO)c1,0.694 (inactive),0.814,-0.145,-4.83 (inactive),-0.362 (inactive),-0.398 (inactive)
COC(=O)[C@H](Cc1ccccc1)N[C@@H](/C=C/C1CC1)[C@H](O)Cc1ccccc1,-0.207 (inactive),-0.432,-0.986,-5.71 (inactive),-0.157 (inactive),-0.295 (inactive)
CC(C)C(CO)N1C(=O)[C@@H]2C3C(=O)OCCC/C=C\[C@H]3OC23C=CCN(CCN2CCOCC2)C(=O)[C@@H]13 (stereo partly drawn),-0.0949 (inactive),-0.816,1.17,-7 (inactive),0.248 (inactive),-0.0469 (inactive)
[N-]=[N+]=NCc1ccccc1[C@@H]1OC(c2ccc(OCCCO)cc2)=N[C@]1(Cc1ccccc1)C(=O)NCC(O)CO (stereo partly drawn),-0.275 (inactive),-0.0063,-2.06,-2.01 (inactive),-0.0268 (inactive),0.117 (inactive)
C=CC[C@@]12N=C(c3ccc(OCCCO)cc3)O[C@@H]1c1ccccc1N(C)C2=O,0.535 (inactive),0.759,-1.9,-4.57 (inactive),0.221 (inactive),0.444 (inactive)
C=C(CCCC)/C(=C/C[C@H](OC(=O)c1ccncc1)c1ccccc1OCCO)c1cnc2ccccc2c1,0.8 (inactive),0.575,-2.96,-4.41 (inactive),0.618 (inactive),0.783 (inactive)
COc1cc(Br)cc(C(O)C2C=CC3C(=O)N(C)C(=O)C3N2N2CCCCC2)c1OC (stereo not drawn),-0.0992 (inactive),0.823,-0.11,-2.65 (inactive),0.293 (inactive),0.0293 (inactive)
COC(=O)[C@@]1(Cc2ccc(F)cc2)[C@H]2c3cc(C(=O)N4CCCC4)n(Cc4ccc(S(C)(=O)=O)cc4)c3C[C@H]2CN1C(=O)c1ccccc1,0.845 (inactive),0.116,-1.46,-4.4 (inactive),0.396 (inactive),0.172 (inactive)
CC(C)C(=C=CC[C@@H](O)c1ccc(OCCO)cc1)C[C@@H](O)c1ccccn1,1.5 (inactive),0.198,-0.278,-5.14 (inactive),-0.329 (inactive),-0.22 (inactive)
NC(=O)NCC#Cc1ccc2c(c1)[C@]1(C(=O)N2)[C@H](C(=O)Nc2nc3ccccc3s2)[C@H]2C(=O)O[C@H](c3ccccc3)[C@H](c3ccccc3)N2[C@@H]1c1ccccc1OCCO,0.478 (inactive),0.606,-1.74,2.54 (inactive),0.302 (inactive),0.603 (inactive)
CCOC(=O)C[C@H]1[C@H](OC(=O)c2ccc(C(=O)c3ccccc3)cc2)[C@@H](NC(=O)c2ccc3ccccc3c2)c2cc(OCCCO)ccc2N1C(=O)Cc1ccc(OC)cc1,0.135 (inactive),-0.011,-1.06,-1.59 (inactive),-0.0477 (inactive),-0.0525 (inactive)
COCCCNC(=O)[C@]1(CCC(=O)OC(C)(C)C)N=C(c2ccc(OCCCO)cc2)O[C@@H]1c1ccccc1CN=[N+]=[N-],-0.0552 (inactive),0.848,-2.08,-6.66 (inactive),-0.113 (inactive),-0.534 (inactive)
C=C(C)[C@@H]1CC=C(C(O)C2C=CC3C(=O)N(c4ccccc4)C(=O)C3N2Nc2ccccc2)CC1 (stereo partly drawn),0.0668 (inactive),0.717,0.759,-2.62 (inactive),-0.437 (inactive),-0.626 (inactive)

Structure (SMILES),composite z-score [1],composite z-score (XIP peptide (Xip251-270)),z-score [2],z-score [3],z-score [4],z-score [5]
C=CCOC(=O)[C@@H]1[C@H]2C(=O)O[C@H](c3ccccc3)[C@H](c3ccccc3)N2[C@H](c2ccc(OCCOC(=O)[C@@H]3C[C@@H]4C(=O)NCC(=O)N4[C@@H]3c3ccc(O)cc3)cc2)[C@@]12C(=O)Nc1ccc(I)cc12,0.549 (inactive),0.849,-1.77,-0.29 (inactive),0.273 (inactive),0.702 (inactive)
CCC(CC)C(O)C1C=CC2C(=O)NC(=O)C2N1Nc1ccccn1 (stereo not drawn),-0.471 (inactive),0.579,-0.3,-0.375 (inactive),0.933 (inactive),0.481 (inactive)
CC(C)N1C(=O)[C@@]2(Cc3ccccc31)c1ccccc1C(=O)N(Cc1ccccc1Cl)[C@H]2c1ccc(CO)cc1,-0.26 (inactive),0.388,-0.113,-0.978 (inactive),-0.339 (inactive),-0.458 (inactive)
CC(C)N1C(=O)c2ccccc2[C@](C)(C(=O)NCCN2CCOCC2)[C@@H]1c1ccc(CO)cc1,0.0317 (inactive),-0.119,0.437,-3.78 (inactive),-0.155 (inactive),-0.332 (inactive)
COc1ccccc1CN1C(=O)c2ccccc2[C@@]2(Cc3ccccc3N(CC(C)C)C2=O)[C@@H]1c1ccc(CO)cc1,-0.25 (inactive),0.607,-0.422,-0.795 (inactive),-0.132 (inactive),-0.425 (inactive)
C=CCOC(=O)[C@H]1[C@@H]2C(=O)O[C@@H](c3ccccc3)[C@@H](c3ccccc3)N2[C@@H](c2ccc(OCCOC(=O)[C@H]3C[C@H]4C(=O)N[C@@H](CCCCNC(C)=O)C(=O)N4[C@H]3c3ccc(O)cc3)cc2)[C@]12C(=O)Nc1ccc(I)cc12,0.159 (inactive),0.671,-1.39,5.87 (inactive),-0.484 (inactive),-0.782 (inactive)
CCCC[C@H]1OB(O)C[C@H]2C1=C(COC)Cn1c(=O)n(-c3ccccc3)c(=O)n12,0.81 (inactive),-0.305,-1.29,-2.41 (inactive),-0.503 (inactive),-0.639 (inactive)
CCOC(=O)C[C@H]1[C@H](OC(=O)c2ccccc2-c2ccccc2)[C@@H](NC(=O)CC(C)C)c2cc(OCCCO)ccc2N1C(=O)Cc1ccc(OC)cc1,-0.245 (inactive),-0.328,-0.106,-5.17 (inactive),0.34 (inactive),0.524 (inactive)
C=C(/C(=C/C[C@H](OC(C)=O)c1ccc(CO)o1)c1cc(C(=O)OC)ccc1OC)C(C)C,-0.508 (inactive),-0.567,-2.09,-4.8 (inactive),-0.33 (inactive),-0.286 (inactive)
C=C(CCCC)/C(=C/C[C@@H](OC(C)=O)c1ccc(OCCO)cc1)c1cnc2ccccc2c1,0.591 (inactive),0.751,-3,-3.65 (inactive),-0.66 (inactive),-0.0832 (inactive)
CCCC[C@@H]1C[C@H]1[C@@H](NC(=O)c1ccco1)c1ccc(-c2ccccc2)cc1,-0.781 (inactive),-0.321,-0.937,0.141 (inactive),0.353 (inactive),0.0955 (inactive)
O=C1C[C@@](C(=O)NCCN2CCOCC2)(c2ccc([N+](=O)[O-])cc2)[C@@H](c2ccc(CO)cc2I)N1CC12CC3CC(CC(C3)C1)C2,0.634 (inactive),0.761,-2.04,-3.99 (inactive),-0.894 (inactive),-1.24 (inactive)
C=CCOC(=O)[C@@H]1[C@H]2C(=O)O[C@H](c3ccccc3)[C@H](c3ccccc3)N2[C@H](c2ccc(OCCOC(=O)[C@H]3C[C@H]4C(=O)N5CCC[C@H]5C(=O)N4[C@H]3c3ccc(O)cc3)cc2)[C@@]12C(=O)Nc1ccc(I)cc12,1.93 (inactive),0.833,-1.56,1.53 (inactive),-0.0415 (inactive),0.0454 (inactive)
C=CCC(OC(C)=O)[C@@H]1[C@@H](N(Cc2ccc(-c3ccccc3)cc2)C(=O)c2cccc3ccccc23)c2cc(OCCCO)ccc2N1C(=O)c1ccc(-c2ccccc2)cc1 (stereo partly drawn),-0.299 (inactive),-0.321,-2.81,-1.22 (inactive),-0.627 (inactive),-0.234 (inactive)
COc1ccc(C#Cc2ccc3c(c2)[C@]2(C(=O)N3)[C@H](C(=O)Nc3nc4ccccc4s3)[C@H]3C(=O)O[C@H](c4ccccc4)[C@H](c4ccccc4)N3[C@@H]2c2ccc(O)cc2)cc1,0.0642 (inactive),0.73,-0.435,-0.717 (inactive),-0.0599 (inactive),-0.17 (inactive)
C[N+](C)(C)CCCCNC(=O)[C@@H]1C[C@@H]2C(=O)N[C@@H](Cc3ccccc3)C(=O)N2[C@@H]1c1cccc(OCCO)c1,1.09 (inactive),0.645,-0.421,-2.57 (inactive),0.367 (inactive),0.276 (inactive)
